The list is not random: actives were taken first. Their share in the collection is about 1.7%.
PTPN22 inh 2: LYP (human) phosphatase inhibition | recombinant LYP catalytic domain, DiFMUP fluorescence | inhibition, % at 2 µM | hit rate 0.21% among 96,000 | AID 640;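 active = inhibition at 2 µM at or above a set limit, the screen mean plus 3 SD, cut at about 24% in these data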
Target sequence (Q9Y2R2 whole entry, looked up, the tested form may be a part): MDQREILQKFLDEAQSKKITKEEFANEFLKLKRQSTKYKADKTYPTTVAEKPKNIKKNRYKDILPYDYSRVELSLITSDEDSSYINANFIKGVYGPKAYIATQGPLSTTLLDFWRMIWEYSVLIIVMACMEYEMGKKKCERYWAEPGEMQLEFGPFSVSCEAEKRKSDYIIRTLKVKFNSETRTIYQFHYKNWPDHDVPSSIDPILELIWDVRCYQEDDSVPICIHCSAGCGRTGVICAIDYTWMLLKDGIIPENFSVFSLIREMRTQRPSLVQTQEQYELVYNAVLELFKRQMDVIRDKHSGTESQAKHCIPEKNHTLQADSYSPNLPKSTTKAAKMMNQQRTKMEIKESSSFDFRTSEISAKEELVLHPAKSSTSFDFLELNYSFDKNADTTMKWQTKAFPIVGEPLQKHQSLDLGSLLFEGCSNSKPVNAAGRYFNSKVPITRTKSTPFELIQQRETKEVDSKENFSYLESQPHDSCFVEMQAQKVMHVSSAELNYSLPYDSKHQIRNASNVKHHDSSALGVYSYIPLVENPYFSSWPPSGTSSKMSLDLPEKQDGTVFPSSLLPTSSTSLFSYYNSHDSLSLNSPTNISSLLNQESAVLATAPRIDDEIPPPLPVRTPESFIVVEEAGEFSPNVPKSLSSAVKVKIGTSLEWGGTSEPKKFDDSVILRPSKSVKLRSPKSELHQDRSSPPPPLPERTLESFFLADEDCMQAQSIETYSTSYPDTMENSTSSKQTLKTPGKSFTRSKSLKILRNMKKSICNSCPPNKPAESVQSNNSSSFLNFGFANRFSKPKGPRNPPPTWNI
Measles CPE: protection of cells from measles virus | Measles virus-infected cells, CPE protection, absorbance | protection (pct of control), % at 4 µM | hit rate 1.5% among 140,000; in the data active = protection mostly above about 24%, no sharp cut-off; inactive = mostly below about 26%
PTPN22 act: LYP (human) phosphatase activation | Q9Y2R2 | recombinant LYP, DiFMUP fluorescence; 0 = plate median, 100 = signal doubled | activation, % at 2 µM | hit rate 0.11% among 96,000 | AID 697;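 active = activation at 2 µM above a set limit, the mean plus 5 SD, cut at about 37% in these data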
Each line names hits and unclear results; the compound was inactive in the other large screens.

COc1ccc(N2CCN(Cc3nc4ccccc4n3C)CC2)cc1	Measles CPE 37.1 (no result: PTPN22 inh 2, PTPN22 act)
O=C(Cn1nnc2ccccc21)N/N=C/c1ccco1	none (no result: PTPN22 inh 2, PTPN22 act)
CC1CC(C)CN(S(=O)(=O)c2cc(C(=O)O)c(Cl)s2)C1 (stereo not given)	none (no result: PTPN22 inh 2, PTPN22 act)
O=S(=O)(NCC1CCCO1)c1ccc2c(c1)OCCO2 (stereo not given)	none
CC(C)C(C(=O)Nc1nccs1)c1ccccc1 (stereo not given)	none
CCNc1nc(NCC)n2c(SC(C)C(=O)c3ccc(C)cc3)nnc2n1 (stereo not given)	none (no result: PTPN22 inh 2, PTPN22 act)
c1nc(NCCN2CCOCC2)c2c3c(sc2n1)CCCCC3	none
Cc1ccc2[nH]c(=O)c(CN(Cc3cccs3)Cc3nnnn3CC3CCCO3)cc2c1 (stereo not given)	none
CCOc1ccc(N=Nc2cc(C(C)C)ccc2O)cc1	Measles CPE 26 (no result: PTPN22 inh 2, PTPN22 act)
CC1C(=O)CC(c2ccco2)NC1c1ccco1 (stereo not given)	none
CCCCn1c(Cc2ccccc2)n[nH]c1=S	none
COc1ccc(C(=O)Nn2c(SCC(=O)c3ccc(Cl)cc3)nc3ccccc3c2=O)cc1	Measles CPE 84
Cc1ccc(NC(=S)N(CCN2CCCCC2)Cc2ccco2)cc1	none (no result: PTPN22 inh 2, PTPN22 act)
Cc1nc2c(-c3ccc(F)cc3)c(C)nn2c(C)c1CCC(=O)NCCN1CCOCC1	none
O=C(NC1CCCCC1)c1cnn2c(C(F)(F)F)cc(-c3ccco3)nc12	none
CCCC(=O)NCCCc1nc2ccccc2n1C	none (no result: PTPN22 inh 2, PTPN22 act)
CCn1c(C)cc(/C=C2\NC(=O)N(CC(=O)Nc3cccc(C)c3)C2=O)c1C	none
O=C(NNc1c2ccccc2nc2ccccc12)c1ccc(O)cc1	none (no result: PTPN22 inh 2, PTPN22 act)
CCOc1ccc(-n2c3nc4ccccc4nc3c3c(=O)n(Cc4ccco4)cnc32)cc1	none (no result: Measles CPE)
CCCCOc1ccc(C(=O)N2CCCC2C(=O)O)cc1 (stereo not given)	Measles CPE 48.5
COCCCN1C(=O)C(=O)/C(=C(/O)c2ccc(OC(C)C)c(C)c2)C1c1ccncc1 (stereo not given)	none
O=C(NC1CCCc2ccccc21)C1CCCO1 (stereo not given)	none (no result: PTPN22 inh 2, PTPN22 act)
COC(=O)c1ccc(-n2nnnc2SC)cc1	none
CCc1ccccc1NS(=O)(=O)c1ccc2c(c1)NC(=O)CC(=O)N2	Measles CPE 37 (no result: PTPN22 inh 2, PTPN22 act)
COc1ccc(C2(C(=O)NCc3ccco3)CCCC2)cc1OC	Measles CPE 53
CCCCOc1ccc(Cl)cc1CSc1n[nH]c(C)n1	none
COc1ccc(C(=O)COc2cccc(NC(=O)c3ccco3)c2)cc1	none
COc1ccc(-n2c(C)cc(C(=O)Cn3nnc4ccccc4c3=O)c2C)cc1	none (no result: Measles CPE)
Cc1ccc(C(=S)NCS(=O)(=O)c2ccc(C)cc2)cc1	none
C/C(=N\NC(=O)CSCc1ccc([N+](=O)[O-])cc1)c1cccc(Br)c1	Measles CPE 35 (no result: PTPN22 inh 2, PTPN22 act)
Cc1cccc(OCC(=O)Nc2cccc(O)c2)c1	none
C=CCn1c(=NC(=O)c2ccc(S(=O)(=O)N3CCc4ccccc4C3)cc2)sc2cc(S(N)(=O)=O)ccc21	none (no result: PTPN22 inh 2, PTPN22 act)
Cc1nc(CCNC(=O)Cc2ccc(Cl)cc2)cs1	Measles CPE 38.9
O=C(Nc1ccc(OC(F)F)c(Cl)c1)Nc1ccc2c(c1)OCO2	Measles CPE 41.4
C=CCn1c(SCC(=O)N2CC(=O)Nc3ccccc32)nc2scc(-c3cccs3)c2c1=O	Measles CPE 80.5
Cc1ccc(C(=O)NCC(=O)OCC(=O)c2cc(C)n(Cc3ccco3)c2C)cc1	none (no result: PTPN22 inh 2, PTPN22 act)
Cc1ccc(NC(=O)Cn2cnc3c(oc4nc5c(cc43)COC(C)(C)C5)c2=O)cc1	none (no result: PTPN22 inh 2, PTPN22 act)
Cc1ccccc1OCc1nc(-c2ccc(NC(=O)c3ccco3)cc2)no1	Measles CPE 71.2
COc1ccc(-c2nc(-n3c(C)c(C(C)=O)c(C(C)=O)c3C)sc2C)cc1OC	none
O=C(COc1ccc(Cl)cc1)Nc1nc(-c2cccs2)cs1	none (no result: PTPN22 inh 2, PTPN22 act)
CN(C)CCCCOc1ccccc1-c1ccccc1	none
O=C(COC(=O)c1ccccc1)c1ccc(Br)cc1	none
COc1ccc(CNC(=O)C2CSC(c3ccc(OC)cc3)N2C(C)=O)cc1 (stereo not given)	none
O=C(CC1Sc2ncnn2C1=O)Nc1ccccc1 (stereo not given)	none
O=C(OCC(=O)N1CCN(c2ccccc2)CC1)C1=COCCO1	none
Cc1c(CCOC(=O)C2C3CC4CC(C3)CC2C4)sc[n+]1CC(=O)c1ccc(Br)cc1 (stereo not given)	PTPN22 inh 2 33
COc1ccc(OC)c(Nc2nc(C3CC3)nc3c2nnn3Cc2ccccc2)c1	Measles CPE 66
NNC(=O)c1nn(-c2ccc(Cl)cc2)ccc1=O	none
Cc1cc(OC2CCCCC2)nc(-c2ccccc2O)n1	none
Cc1ccc2cc(CN(Cc3cccs3)Cc3nnnn3CC3CCCO3)c(=O)[nH]c2c1 (stereo not given)	Measles CPE 30.6
COc1ccccc1-n1c(SCC(=O)Nc2cccc(C)c2)nc2c(c1=O)SCC2	Measles CPE 47.4
Cc1ccc(C(=O)CSc2ncn[nH]2)cc1	none
CC(=O)Nc1ccc(S(=O)(=O)NNC(=O)c2sc(=S)n(C)c2C)cc1	none (no result: PTPN22 inh 2, PTPN22 act)
CSC1=NCCN1C(=O)c1ccc(S(=O)(=O)N2CCCCC2)cc1	none (no result: PTPN22 inh 2, PTPN22 act)
Cc1noc(C)c1C(=O)Nc1ccc(Cl)cc1C(F)(F)F	none
CCS(=O)(=O)N1CCC(C(=O)NCc2ccccn2)CC1	none (no result: PTPN22 inh 2, PTPN22 act)
Cc1cc2c(c(=O)o1)C(CC(C)C)C(C#N)=C(N)O2 (stereo not given)	none
Cn1cccc1C(=O)C(=O)Nc1cc(Cl)cc(Cl)c1	none
COc1ccccc1-n1c(SCC(=O)Nc2ccc3c(c2)OCO3)nc2c(c1=O)SCC2	none
CC(C)(C)C(=O)CSc1nccc(=O)[nH]1	none
COc1ccc2cc(CN(Cc3ccco3)C(c3nnnn3C3CCCCC3)C(C)C)c(=O)[nH]c2c1 (stereo not given)	PTPN22 inh 2 26.3
COc1cccc(CNC(=O)Nc2cccs2)c1	Measles CPE 44.4
CCOC(=O)C1=C(CC)OC(N)=C(C#N)C1c1cc(OC)ccc1OC (stereo not given)	none (no result: PTPN22 inh 2, PTPN22 act)
CCNc1nc(NCC)n2c(SC(C(=O)Nc3cc(C)ccc3C)c3ccccc3)nnc2n1 (stereo not given)	Measles CPE 80.2 (no result: PTPN22 inh 2, PTPN22 act)
COc1cc(NS(=O)(=O)c2ccc(NC(=O)COc3ccccc3C)cc2)nc(OC)n1	none
O=C(/C=C/c1ccc(Cl)cc1)NCc1ccco1	Measles CPE 18 (no result: PTPN22 inh 2, PTPN22 act)
CCOC(=O)N1CCN(C(=O)CCC(=O)N2CCOc3ccc(C)cc32)CC1	none
N/C(=N\c1nc2c(c(=O)[nH]1)CCCC2)Nc1ccccc1	none
CCOC(=O)N1CCN(S(=O)(=O)c2ccc(C)cc2)C1c1ccc(OC)cc1 (stereo not given)	none
O=c1cc(O)c2c(=O)n(C3CCCCC3)c3ccccc3c2o1	none
CC(CN1CCOCC1)OC(=O)c1ccccc1Br (stereo not given)	Measles CPE 55.8
COc1cccc(NC(=O)C(Sc2nnc3ccccn23)c2ccccc2)c1 (stereo not given)	none (no result: PTPN22 inh 2, PTPN22 act)
Cc1ccc(C(=O)NC(C)c2ccccc2)o1 (stereo not given)	Measles CPE 34.4
Cc1cc(Oc2ccc(Cl)cc2)nc(-c2ccccc2O)n1	Measles CPE 30.9
O=c1[nH]c(C2CCCN(S(=O)(=O)c3ccc(F)cc3)C2)nc2c1nnn2Cc1ccccc1 (stereo not given)	none
CCOc1cc(C(=S)N2CCC(O)CC2)ccc1OS(=O)(=O)c1ccc(Br)cc1	none
CCOc1ccccc1N(C(=O)Cn1nnnc1-c1ccc(C)o1)C(CC)C(=O)NC(C)(C)C (stereo not given)	Measles CPE 39
c1ccc(CCNc2ccc3nncn3n2)cc1	none (no result: PTPN22 inh 2, PTPN22 act)
O=C(COC(=O)C1(c2ccc(F)cc2)CCCC1)NC1CC1	none
COc1cccc(/C=N/Nc2snc(SC)c2C#N)c1	none
N#C/C(=C\c1ccccc1)c1nc2ncccc2[nH]1	Measles CPE 55.8
CCOC(=O)N(C)OC(=O)Nc1ccc(Cl)c(Cl)c1	none
CSc1ccccc1NC(=O)Cn1c(-c2cscn2)nc2ccccc21	Measles CPE 96
COc1ccc(/C=N/Nc2snc(SC)c2C#N)cc1OC	Measles CPE 44

Compound activity deposited in PubChem BioAssay by several laboratories.
